This is a sample that favours compounds with a hit; in the whole collection about 11% have one here.
USP17 block: inhibitors of human USP17 deubiquitinase; Ubiquitin carboxyl-terminal hydrolase 17-like protein 5 (Homo sapiens), A8MUK1; purified USP17, Ub-rhodamine cleavage fluorescence, 3 h; inhibition, % at 50 µM; hit rate 6.5% among 47,000; AID 1645855, 2021
Target sequence (A8MUK1 whole entry, looked up): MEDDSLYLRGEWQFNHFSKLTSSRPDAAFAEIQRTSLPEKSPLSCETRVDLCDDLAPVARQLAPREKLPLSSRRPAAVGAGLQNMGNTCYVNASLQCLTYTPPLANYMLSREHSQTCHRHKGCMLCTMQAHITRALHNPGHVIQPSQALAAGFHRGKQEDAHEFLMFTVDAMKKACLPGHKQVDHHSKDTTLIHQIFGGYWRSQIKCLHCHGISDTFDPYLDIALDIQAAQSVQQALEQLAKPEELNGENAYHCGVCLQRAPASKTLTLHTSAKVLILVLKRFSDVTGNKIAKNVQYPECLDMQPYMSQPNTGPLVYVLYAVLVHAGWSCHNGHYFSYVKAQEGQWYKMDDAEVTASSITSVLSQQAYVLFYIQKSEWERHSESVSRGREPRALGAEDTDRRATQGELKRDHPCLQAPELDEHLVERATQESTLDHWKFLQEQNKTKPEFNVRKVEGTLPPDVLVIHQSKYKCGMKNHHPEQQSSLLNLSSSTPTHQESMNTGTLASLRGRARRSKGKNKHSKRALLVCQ
USP30 block: inhibitors of human USP30 deubiquitinase; hit rate 5.3% among 47,000; purified USP30, Ub-rhodamine cleavage fluorescence; inhibition, % at 25 µM; AID 1645860, 2021
USP28 block: inhibitors of human USP28 deubiquitinase; Ubiquitin carboxyl-terminal hydrolase 28 (Homo sapiens), Q96RU2; purified USP28, Ub-rhodamine cleavage fluorescence, 30 min; hit rate 3% among 47,000; inhibition, % at 25 µM; AID 1645857, 2021
OTUD3 inh: inhibitors of human OTUD3 deubiquitinase. hit rate 0.7% among 47,000. OTU domain-containing protein 3 (Homo sapiens), Q5T2D3. purified OTUD3, Ub-rhodamine fluorescence, 2 h. AID 1645858, 2021. inhibition, % at 25 µM
Numbers without * were called inactive. Cut-off read from the data, not from the text of the source: active = inhibition above about 30%; inactive = the rest.

Screening Cc1c(C)n(-c2cccnc2)c2ncnc(NCCCO)c12 returned USP17 block 9, USP30 block 20, USP28 block 9 and OTUD3 inh 11.
`Cc1c(C#N)c2ccccc2n1CC(=O)NCc1ccc2c(c1)OCO2` gave USP17 block 40*, USP30 block 22, USP28 block 32* and OTUD3 inh -27.
Nc1ccc(NC(=O)c2cc3c(s2)CCC3)cc1[N+](=O)[O-] was read as USP17 block 58*, USP30 block 21, USP28 block 31* and OTUD3 inh 5.
Screening O=C(/C=C/c1cccc(F)c1)NCc1nnc2ccccn12 returned USP17 block -7, USP30 block -24, USP28 block -7 and OTUD3 inh -15.
For Cc1ccc(Cn2nnc3c(=O)[nH]c(C4CCN(C(=O)c5ccccc5)CC4)nc32)cc1 the results were USP17 block 10, USP30 block 43*, USP28 block 9 and OTUD3 inh 9.
For CC(C)Cn1c(=O)[nH]c2c(C(=O)N3CCCCC3)snc2c1=O the results were USP17 block -4, USP30 block -7, USP28 block 0 and OTUD3 inh -4.
Screening CNc1nc(C2CCN(S(=O)(=O)c3ccc(C)c(C)c3)C2)nc2c1CN(C(C)=O)CC2 (stereo not drawn) returned USP17 block -1, USP30 block -3, USP28 block -6 and OTUD3 inh -6.
For COc1ccccc1CNC(=O)C1CCCN(c2nc3ccsc3c(=O)s2)C1 (stereo not drawn) the results were USP17 block 57*, USP30 block 20, USP28 block 6 and OTUD3 inh 26.
O=C(CNC(=O)c1cc2ccccc2o1)Nc1cccc(F)c1 was read as USP17 block -3, USP30 block 46*, USP28 block 11 and OTUD3 inh -5.
CN(C)c1ccc(C2CC(c3ccc(Br)cc3)=NN2C(=O)CCC(=O)O)cc1 (stereo not drawn) was read as USP17 block 32*, USP30 block 26, USP28 block 23 and OTUD3 inh 13.
For Cc1cccc(C)c1NC(=O)CCc1nc(CSc2nc3ccccc3o2)no1 the results were USP17 block 10, USP30 block 31*, USP28 block 27 and OTUD3 inh 20.
`Cc1ccc(CNC(=O)CCC(=O)NCc2ccc3c(c2)OCO3)o1` gave USP17 block 38*, USP30 block 20, USP28 block 6 and OTUD3 inh 4.
CCn1c(CCNC(=O)c2ccc(Cl)cc2)nc2cccnc21 was read as USP17 block -101, USP30 block -392, USP28 block -65 and OTUD3 inh -68.
`O=C(/C=C/c1c(F)cccc1Cl)NCc1ccccn1` gave USP17 block -21, USP30 block -64, USP28 block -10 and OTUD3 inh -5.
For Cn1c(=O)cc(C(=O)Nc2ccc(OC(F)(F)F)cc2)[nH]c1=O the results were USP17 block 7, USP30 block 8, USP28 block 0 and OTUD3 inh 1.
O=C1[C@@H]2Cc3ccccc3CN2C(=O)N1c1ccccc1[N+](=O)[O-] was read as USP17 block -11, USP30 block 16, USP28 block 11 and OTUD3 inh 13.
For COc1ccccc1NC(=O)CN1CCC(c2nnc(C)s2)CC1 the results were USP17 block -7 and OTUD3 inh -2.
For COc1cc(O)c2c(c1)C1=CC(=O)C(O)=C[C@]1(C)OC2=O the results were USP17 block 46*, USP30 block 48*, USP28 block 36* and OTUD3 inh 41*.
CCc1ccc(NC(=O)N2CC(C(=O)NC3CCCC3)C3(CCOCC3)C2)cc1 (stereo not drawn) was read as USP17 block 0, USP30 block -12, USP28 block 0 and OTUD3 inh -4.
Screening COc1ccc(C2=Nc3ncnn3C2=NCc2ccc(F)cc2)cc1 returned USP17 block 0, USP30 block -1, USP28 block 5 and OTUD3 inh 2.
CCOc1ccc(S(=O)(=O)N(CC(=O)NCc2ccccc2C)c2ccccc2)cc1 was read as USP17 block 45*, USP30 block 26, USP28 block 15 and OTUD3 inh 7.
Screening CCOC(=O)c1csc(NC(=O)c2ccccc2Br)n1 returned USP17 block 0, USP30 block 5, USP28 block 41* and OTUD3 inh -10.
Screening CN(Cc1ccccc1F)C(=O)c1nc(-c2ccccc2)n(-c2ccccc2)n1 returned USP17 block 25, USP30 block 47*, USP28 block 21 and OTUD3 inh 22.
For COc1cc(C(=O)[C@@H]2[C@@H]3CCCN3[C@]3(C(=O)Nc4c(Cl)cccc43)[C@@]23C(=O)Nc2ccccc23)cc(OC)c1OC the results were USP17 block 1, USP30 block -24, USP28 block -4 and OTUD3 inh 0.

Screening results from PubChem.
